Measurements as given in PubChem BioAssay (NCATS).
Records with an inconclusive call do not appear. Calls of active or inactive are those of the source. Calls follow the shape of the dose curve; as a rule, active = well fitted curve in the direction sought with a large enough effect; inconclusive = small, poorly fitted or top-dose-only effect, or another doubt; inactive = no such curve, though single readings can be large; an effect the other way counts as inactive or inconclusive.

Columns and labels:
CRL-7250 = normal cell line; assay: Cytotoxic Profiling of Annotated Libraries Using Quantitative High-Throughput Screening (AID 1296008); conditions: Five cell lines viability, CellTiter-Glo ATP luminescence, 48-72 h; max response: stronger effect = lower value; also: nearly all actives have a fitted effect of over 60% in size; as to max response: % is scaled to controls: 0 for no effect and ±100 for the full control effect
In short: (§1)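 Compounds were pin-transferred onto cells and incubated 48 or 72 hr at 37 degree Celsius, 95% humidity. CellTiter-Glo was added, plates sat 10 min at room temperature, then ATP-coupled luminescence was imaged as the viability read-out.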

HEK293 = assay: as above; conditions: Five cell lines viability, CellTiter-Glo ATP luminescence, 48-72 h; max response: stronger effect = lower value
In short: as §1

HaCat [1] = assay: as above; conditions: Five cell lines viability, CellTiter-Glo ATP luminescence, 48-72 h; max response: stronger effect = lower value
In short: as §1

KB-3-1 = assay: as above; conditions: Five cell lines viability, CellTiter-Glo ATP luminescence, 48-72 h; max response: stronger effect = lower value
In short: as §1

NIH3T3 = assay: as above; conditions: Five cell lines viability, CellTiter-Glo ATP luminescence, 48-72 h; max response: stronger effect = lower value
In short: as §1

HACAT [2] = assay: qHTS assay to identify novel small-molecules to repurpose for Merkel cell carcinoma treatment (AID 1296009); conditions: MCC and control cell lines, CellTiter-Glo viability, 72 h; at 44.8 µM (top of the series) unless noted; also: nearly all actives have a fitted effect of over 60% in size
In short: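 Cells exposed to NPC (8-point) and MIPE (11-point) compound dilutions for 72 hr at 37 degree celsius; viability read by CellTiter-Glo luminescence, normalized to no-cell and DMSO in-plate controls.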

C33A = assay: Primary qHTS to identify gynecologic anti-cancer compounds using libraries of approved drugs and bioactive compounds (AID 1345084); conditions: Gynecologic cancer cell panel viability, ATPlite luminescence, 48 h; series mostly up to 57.5 µM; also: % is scaled to controls: 0 for no effect and ±100 for the full control effect; nearly all actives have a fitted effect of over 55% in size
In short: (§2)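 Luminescence from the ATPlite ATP-monitoring reagent indicates viable cell number; lower signal means cytotoxicity. Cells received compound 16 h after seeding and were exposed for 48 h across five concentrations.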

CAOV3 = assay: as above; conditions: Gynecologic cancer cell panel viability, ATPlite luminescence, 48 h; series mostly up to 57.5 µM
In short: as §2

CASKI = assay: as above; conditions: Gynecologic cancer cell panel viability, ATPlite luminescence, 48 h; series mostly up to 57.5 µM
In short: as §2

Es-2 = assay: as above; conditions: Gynecologic cancer cell panel viability, ATPlite luminescence, 48 h; series mostly up to 57.5 µM
In short: as §2

HeLa = assay: as above; conditions: Gynecologic cancer cell panel viability, ATPlite luminescence, 48 h; series mostly up to 57.5 µM
In short: as §2

Hek293T = assay: as above; conditions: Gynecologic cancer cell panel viability, ATPlite luminescence, 48 h, control line for the selectivity index; series mostly up to 57.5 µM
In short: as §2

JEG-3 = assay: as above; conditions: Gynecologic cancer cell panel viability, ATPlite luminescence, 48 h; series mostly up to 57.5 µM
In short: as §2

OV90 = assay: as above; conditions: Gynecologic cancer cell panel viability, ATPlite luminescence, 48 h; series mostly up to 57.5 µM
In short: as §2

PA-1 = assay: as above; conditions: Gynecologic cancer cell panel viability, ATPlite luminescence, 48 h; series mostly up to 57.5 µM
In short: as §2

COc1cc(/C=C/C(=O)OC[C@H]2O[C@@H](OC3OC=C(C(=O)O)C4C(O)CC(C)(O)C34)[C@H](O)[C@@H](O)[C@@H]2O)cc(OC)c1O (stereo not given in full)
inactive: max response (CRL-7250) -14.2% | max response (HEK293) -83.6% | outcome (HaCat [1]) | max response (KB-3-1) 9.94% | max response (NIH3T3) 4.03% | outcome (HACAT [2]) inactive [at 17.4 µM] | Potency (C33A) | Potency (CAOV3) | outcome (CASKI) | Potency (Es-2) | Potency (HeLa) | Potency (Hek293T) | Potency (JEG-3) | Potency (OV90) | Potency (PA-1)

C=CC(C)(O)CC/C=C(\C)COC1O[C@H](CO)[C@@H](O)[C@H](O)[C@H]1O (stereo not given in full)
inactive: max response (CRL-7250) -13.2% | max response (HEK293) 0.0631% | outcome (HaCat [1]) | max response (KB-3-1) 1.01% | max response (NIH3T3) 3.77% | outcome (HACAT [2]) | Potency (C33A) | Potency (CAOV3) | outcome (CASKI) | Potency (Es-2) | Potency (HeLa) | Potency (Hek293T) | Potency (JEG-3) | Potency (OV90) | Potency (PA-1)

COc1cc(C2Oc3c(OC)cc(CCCO)cc3C2CO)ccc1O (stereo not given)
inactive: outcome (CRL-7250) | max response (HEK293) 3.43% | outcome (HaCat [1]) | outcome (KB-3-1) | max response (NIH3T3) -0.27% | outcome (HACAT [2]) | Potency (C33A) | Potency (CAOV3) | outcome (CASKI) | Potency (Es-2) | Potency (HeLa) | Potency (Hek293T) | Potency (JEG-3) | Potency (OV90) | Potency (PA-1)

COc1c2c(c(C)c3c1C(=O)OC3)OC1(C)CC(O)C34OC(OC)(CC(O)C3(C)C1C2)OC4(C)C (stereo not given)
inactive: max response (CRL-7250) 0.784% | max response (HEK293) -15.9% | outcome (HaCat [1]) | max response (KB-3-1) 4.03% | max response (NIH3T3) 1.57% | outcome (HACAT [2]) inactive [at 17.4 µM] | Potency (C33A) | Potency (CAOV3) | outcome (CASKI) | Potency (Es-2) | Potency (HeLa) | Potency (Hek293T) | Potency (JEG-3) | Potency (OV90) | Potency (PA-1)

C=C1CCC2C(C)(C)CC(O)CC2(C)C1CCC(C)CC(=O)O (stereo not given)
inactive: max response (CRL-7250) -5.49% | max response (HEK293) 1.49% | outcome (HaCat [1]) | max response (KB-3-1) -5.43% | max response (NIH3T3) -0.43% | outcome (HACAT [2]) | Potency (C33A) | Potency (CAOV3) | outcome (CASKI) | Potency (Es-2) | Potency (HeLa) | Potency (Hek293T) | Potency (JEG-3) | Potency (OV90) | Potency (PA-1)

CC(NC(=O)c1ccccc1N)C(=O)O (stereo not given)
inactive: max response (CRL-7250) 2.02% | max response (HEK293) 4.67% | outcome (HaCat [1]) | max response (KB-3-1) 9.06% | max response (NIH3T3) 0.106% | outcome (HACAT [2]) | Potency (C33A) | Potency (CAOV3) | outcome (CASKI) | Potency (Es-2) | Potency (HeLa) | Potency (Hek293T) | Potency (JEG-3) | Potency (OV90) | Potency (PA-1)

CC1(C)OC(=O)C=C[C@@]2(C)C1CC(=O)[C@]1(C)C2CC[C@@]2(C)[C@H](c3ccoc3)OC(=O)[C@H]3O[C@]321 (stereo not given in full)
inactive: max response (CRL-7250) -0.596% | max response (HEK293) -1.27% | outcome (HaCat [1]) | outcome (KB-3-1) | max response (NIH3T3) -2.44% | outcome (HACAT [2]) inactive [at 17.4 µM] | Potency (C33A) | Potency (CAOV3) | outcome (CASKI) | Potency (Es-2) | Potency (HeLa) | Potency (Hek293T) | Potency (JEG-3) | Potency (OV90) | Potency (PA-1)

CCCCC(=O)N1c2ccccc2NC2=C(C(=O)CCC2)C1c1ccccc1Cl (stereo not given)
inactive: outcome (CRL-7250) | max response (HEK293) -3.83% | outcome (HaCat [1]) | max response (KB-3-1) 6.63% | max response (NIH3T3) -4.77% | outcome (HACAT [2]) | Potency (C33A) | Potency (CAOV3) | outcome (CASKI) | Potency (Es-2) | Potency (HeLa) | Potency (Hek293T) | Potency (JEG-3) | Potency (OV90) | Potency (PA-1)

C=C1CC2C(C)(CCC(=O)O)C(C(C)(C)O)CCC2(C)C2(C(=O)OC)C(=O)C(C)(O)C(=O)C12C (stereo not given)
inactive: max response (CRL-7250) -12.5% | max response (HEK293) -13.4% | outcome (HaCat [1]) | max response (KB-3-1) 1.2% | max response (NIH3T3) 0.874% | outcome (HACAT [2]) inactive [at 17.4 µM] | Potency (C33A) | Potency (CAOV3) | outcome (CASKI) | Potency (Es-2) | Potency (HeLa) | Potency (Hek293T) | Potency (JEG-3) | Potency (OV90) | Potency (PA-1)

COc1cnc(-c2ccc(Cn3c(CC(C)(C)C(=O)O)c(SC(C)(C)C)c4cc(OC[C@@H]5Cc6ccccc6N5C(C)=O)ccc43)cc2)nc1
inactive: max response (CRL-7250) -2.77% | max response (HEK293) -2.16% | outcome (HaCat [1]) | max response (KB-3-1) -12.4% | max response (NIH3T3) -14.7% | outcome (HACAT [2]) | Potency (C33A) | Potency (CAOV3) | outcome (CASKI) | Potency (Es-2) | Potency (HeLa) | Potency (Hek293T) | Potency (JEG-3) | Potency (OV90) | Potency (PA-1)

CC(C)(O)C(O)C(=O)OCc1ccc(O[C@@H]2O[C@H](CO)[C@@H](O)[C@H](O)[C@H]2O)cc1 (stereo not given in full)
inactive: max response (CRL-7250) -9.18% | max response (HEK293) 2.94% | outcome (HaCat [1]) | outcome (KB-3-1) | max response (NIH3T3) -2.16% | outcome (HACAT [2]) inactive [at 17.4 µM] | Potency (C33A) | Potency (CAOV3) | outcome (CASKI) | Potency (Es-2) | Potency (HeLa) | Potency (Hek293T) | Potency (JEG-3) | Potency (OV90) | Potency (PA-1)
